Results reported in PubChem BioAssay AID1159580 (chemical genetic matrix, 2015).
Several values for one entry are separate records, joined by “and”; a condition that tells them apart may be missing. Equal entries are not always repeated. Out of some 5,500 compounds screened, about 2,000 (36%) were called active. Inconclusive results (about 18%) are left out. Rule as the data show it: active = normalized growth mostly below about 0.91 (no sharp cut-off); inconclusive = no clear call, values can overlap the other calls; inactive = mostly above about 0.92. The list shows a part of the results.

Test: chemical genetic growth profiling, strain panel (AID 1159580);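 also: tested at 20 µM; growth read once vehicle control cultures reached saturation at 30 °C; 1 = growth at the plate median or of vehicle wells; lower values mean less growth of the strain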
Conditions: S. cerevisiae deletion strains, growth OD

Measured: normalized growth

COS(C)(=O)=O
inactive: locus YAL013W, strain DEP1, hits give low values 1 | locus YAL021C, strain ccr4, hits give low values 0.997 | locus YAL026C, strain drs2, hits give low values 1 | locus YAL030W, strain snc1, hits give low values 0.996 | locus YBL061C, strain skt5, hits give low values 0.992 | locus YBR009C, strain hhf1, hits give low values 1 | locus YBR021W, strain FUR4, hits give low values 1 | locus YBR023C, strain chs3, hits give low values 0.994 | locus YBR171W, strain sec66, hits give low values 0.978 | locus YBR229C, strain ROT2, hits give low values 1.01 | locus YBR231C, strain swc5, hits give low values 0.969 | locus YBR279W, strain paf1, hits give low values 1 | locus YCL011C, strain gbp2, hits give low values 1.02 | locus YCL016C, strain dcc1, hits give low values 1 | locus YCL029C, strain bik1, hits give low values 1.02 | locus YCL069W, strain vba3, hits give low values 1 | locus YCR088W, strain abp1, hits give low values 0.993 | locus YDL005C, strain med2, hits give low values 0.979 | locus YDL035C, strain GPR1, hits give low values 1.02 | locus YDL040C, strain nat1, hits give low values 0.993 | locus YDL074C, strain BRE1, hits give low values 0.986 | locus YDL101C, strain DUN1, hits give low values 1 | locus YDL134C, strain PPH21, hits give low values 1 | locus YDL185W, strain tfp1, hits give low values 1.01 | locus YDL192W, strain arf1, hits give low values 1.01 | locus YDR001C, strain nth1, hits give low values 0.997 | locus YDR069C, strain doa4, hits give low values 1.01 | locus YDR101C, strain arx1, hits give low values 1.01 | locus YDR137W, strain rgp1, hits give low values 1.02 | locus YDR150W, strain NUM1, hits give low values 1 | locus YDR159W, strain sac3, hits give low values 0.944 | locus YDR162C, strain NBP2, hits give low values 0.993 | locus YDR195W, strain ref2 0.948 | locus YDR297W, strain sur2, hits give low values 0.982 | locus YDR318W, strain mcm21, hits give low values 1.03 | locus YDR334W, strain swr1, hits give low values 0.988 | locus YDR335W, strain msn5, hits give low values 1 | locus YDR388W, hits give low values 1.01 | locus YDR392W, strain spt3, hits give low values 0.947 | locus YDR502C, strain sam2, hits give low values 0.994 | locus YEL003W, strain gim4, hits give low values 0.989 | locus YEL037C, strain rad23, hits give low values 1 | locus YEL061C, strain CIN8 (second series), hits give low values 0.998 | locus YEL061C, strain CIN8, hits give low values 1.01 | locus YER015W, strain faa2, hits give low values 1.02 | locus YER016W, strain bim1, hits give low values 0.98 | locus YER110C, hits give low values 1.02 | locus YER111C, strain swi4, hits give low values 0.998 | locus YER155C, strain BEM2 (second series), hits give low values 0.976 | locus YER155C, strain BEM2, hits give low values 1.01 | locus YER167W, strain BCK2, hits give low values 1.02 | locus YFR010W, strain ubp6, hits give low values 0.995 | locus YGL078C, strain dbp3, hits give low values 0.999 | locus YGL086W, strain mad1, hits give low values 1.02 | locus YGL167C, strain pmr1, hits give low values 0.997 | locus YGL173C, strain kem1, hits give low values 1 | locus YGL227W, strain vid30, hits give low values 0.978 | locus YGL240W, strain doc1, hits give low values 0.957 | locus YGL248W, strain PDE1, hits give low values 1 | locus YGL253W, strain hxk2, hits give low values 1 | locus YGR078C, strain PAC10, hits give low values 0.986 | locus YGR135W, strain pre9, hits give low values 0.966 | locus YGR229C, strain SMI1, hits give low values 0.993 | locus YGR252W, strain gcn5, hits give low values 1.02 | locus YHR013C, strain ard1, hits give low values 1 | locus YHR027C, strain rpn1, hits give low values 0.983 | locus YHR030C, strain SLT2, hits give low values 1.01 and 1 | locus YHR079C, strain IRE1 (second series), hits give low values 1.02 | locus YHR079C, strain IRE1, hits give low values 0.999 | locus YHR094C, strain hxt1, hits give low values 1.02 | locus YHR129C, strain ARP1, hits give low values 1.01 | locus YHR142W, strain chs7, hits give low values 1.01 | locus YHR200W, strain rpn10, hits give low values 1.02 | locus YIL066C, strain RNR3, hits give low values 1.04 | locus YIL073C, strain SPO22, hits give low values 1.09 | locus YIL125W, strain kgd1, hits give low values 1.02 | locus YIR030C, strain dcg1, hits give low values 1.02 | locus YJL092W, strain hpr5, hits give low values 1 | locus YJL095W, strain BCK1 (second series), hits give low values 0.995 | locus YJL095W, strain BCK1, hits give low values 1 | locus YJL115W, strain asf1, hits give low values 0.982 | locus YJL129C, strain trk1, hits give low values 0.971 | locus YJL134W, strain LCB3, hits give low values 1.01 | locus YJL154C, strain vps35, hits give low values 0.988 | locus YJL164C, strain tpk1, hits give low values 0.996 | locus YJL166W, strain qcr8, hits give low values 1 | locus YJL168C, strain set2, hits give low values 1.02 | locus YJL187C, strain SWE1 (second series), hits give low values 1 | locus YJL187C, strain SWE1, hits give low values 0.992 | locus YJR043C, strain POL32, hits give low values 1.03 | locus YJR066W, strain TOR1, hits give low values 0.974
